Reference: PubChem BioAssay (Tox21)
Where “and” joins values, the source holds several entries; their conditions need not be identical. Identical values can stand only once. Inconclusive results are not listed. A call without a number means that no potency is given here. More than one record can exist for a structure, and the calls need not agree. Calls of active or inactive are those of the source. Unless noted, the call rests on the fitted dose curve; in most records, active means well fitted curve in the direction sought with a large enough effect in the repeat runs; inconclusive means weak or mixed curves; inactive means no such curve, though single readings can be large; an effect the other way counts as inactive or inconclusive.

Experiments:
[1] = qHTS assay for small molecule agonists of the p53 signaling pathway (AID 651631; calls by dose curve; further: nearly all actives have a fitted effect of over 15% in size; further: potency means the concentration at half of the fitted maximal effect)
Outline: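 Readout was fluorescence from the LiveBLAzer FRET substrate, applied for 2 h at room temperature after 16 h compound exposure at 37 °C. Cells were the p53RE-bla HCT-116 line, with beta-lactamase driven by p53 response elements.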

[2] = qHTS assay for small molecules that induce genotoxicity in human embryonic kidney cells expressing luciferase-tagged ATAD5 (AID 651632); further: nearly all actives have a fitted effect of over 15% in size
Outline: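 Genotoxicity read-out via ATAD5-luciferase: HEK293T cells, 16 hr compound incubation at 37C, Amplite detection.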

[3] = qHTS assay for small molecule agonists of the p53 signaling pathway - cell viability (AID 651633; calls by dose curve; further: nearly all actives have a fitted effect of over 30% in size; further: potency means the concentration at half of the fitted maximal effect)
Outline: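 p53RE-bla cells were treated with compound for 16 hours at 37 C. Cytotoxicity was then measured as CellTiter-Glo luminescence after 30 min at room temperature.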

[4] = qHTS assay for small molecule disruptors of the mitochondrial membrane potential (AID 720635); further: potency means the concentration at half of the fitted maximal effect
Outline: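 HepG2 cells exposed to compound 1 hr at 37C, then Mito-MPS dye 30 min. Ratio read of aggregate (540/590 nm) versus monomer (490/535 nm) fluorescence.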

[5] = qHTS assay to test for compound auto fluorescence at 590 nm (red) in HepG2 cells (AID 720674)
Outline: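 HepG2 cells, 2,000 per well in MEM with 10% FBS, attached overnight at 37 C, then got 23 nL compound or DMSO. After 1 hr at 37 C, 5% CO2, red fluorescence was read at 540/590 nm against Rose Bengal sodium as reference.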

[6] = qHTS assay to test for compound auto fluorescence at 535 nm (green) in HepG2 cells (AID 720675); further: potency means the concentration at half of the fitted maximal effect
[7] = qHTS assay to test for compound auto fluorescence at 460 nm (blue) in HEK293 cells (AID 720678)
Outline: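 HEK293, 2,000 cells/well, 10% dialyzed FBS; attach 4-5 hr 37C; pin compound or DMSO; o/n 37C/5% CO2; fluorescence 405/460 nm; triamterene-equivalent units.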

[8] = qHTS assay to test for compound auto fluorescence at 590 nm (red) in HEK293 cells (AID 720679)
Outline: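 Intensity at 540nm excitation and 590nm emission is reported as Rose Bengal sodium-equivalent autofluorescence. Measurements followed overnight exposure (37C, 5% CO2) of HEK293 cells, 2,000 per well, to 23 nL compound.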

[9] = qHTS assay for small molecule disruptors of the mitochondrial membrane potential - cell viability (AID 720634; calls by dose curve; further: nearly all actives have a fitted effect of over 20% in size; further: potency means the concentration at half of the fitted maximal effect)
Outline: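 Human hepatoma HepG2 cells were treated for 1 hr with test chemicals, then given m-MPI dye and CellTiter-Glo. Cell viability reflects luminescence proportional to cellular ATP.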

[10] = qHTS assay for small molecules that induce genotoxicity in human embryonic kidney cells expressing luciferase-tagged ATAD5 - cell viability (AID 651634; calls by dose curve; further: nearly all actives have a fitted effect of over 25% in size; further: potency means the concentration at half of the fitted maximal effect)
Outline: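 Live-cell protease activity (CellTiter-Fluor, fluorescence) indicates viability. HEK293T cells with luciferase-tagged ATAD5; 15.5 hr compound treatment at 37C.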

CCOC(=O)C1=C(C)NC(C)=C(C(=O)OCC)C1c1ccccc1/C=C/C(=O)OC(C)(C)C
Potency [1]: 29.8 µM (active)
Potency [2]: inactive
Potency [3]: 29.8 µM (active)
Potency [4]: 10.6 µM (active)
Potency [5]: inactive
Potency [6]: inactive
Potency [7]: inactive
Potency [8]: inactive

CCCCCCCCCCOCC(O)CN (stereo not drawn)
Potency [1]: 33.5 µM (active)
Potency [2]: inactive
Potency [3]: 29.8 µM (active)
Potency [9]: inactive
Potency [5]: inactive
Potency [6]: inactive
Potency [7]: inactive
Potency [8]: inactive

COc1ccccc1OCCNCC(O)COc1cccc2[nH]c3ccccc3c12 (stereo not drawn)
Potency [2]: inactive
Potency [3]: inactive
Potency [10]: inactive
Potency [9]: inactive
Potency [4]: 23.7 µM (active)
Potency [5]: inactive
Potency [6]: inactive
Potency [7]: inactive
Potency [8]: inactive

C=CC(C)(CCC=C(C)C)OC(=O)/C=C/c1ccccc1 (stereo not drawn)
Potency [1]: inactive
Potency [2]: inactive
Potency [10]: inactive
Potency [9]: inactive
Potency [5]: inactive
Potency [6]: inactive
Potency [7]: inactive
Potency [8]: inactive

CCC(=O)OCCc1ccccc1
Potency [1]: inactive
Potency [2]: inactive
Potency [10]: inactive
Potency [9]: inactive
Potency [4]: inactive
Potency [5]: inactive
Potency [6]: inactive
Potency [7]: inactive
Potency [8]: inactive

CCN(CC)CCNc1ccc(CO)c2sc3ccccc3c(=O)c12
Potency [1]: 5.96 µM (active)
Potency [2]: inactive
Potency [10]: 23.7 µM (active)
Potency [9]: inactive
Potency [5]: inactive
Potency [6]: inactive
Potency [8]: inactive

CCCSS/C(CCO)=C(\C)N(C=O)Cc1cnc(C)nc1N
Potency [2]: inactive
Potency [3]: inactive
Potency [10]: inactive
Potency [9]: inactive
Potency [4]: inactive
Potency [5]: inactive
Potency [6]: inactive
Potency [7]: inactive
Potency [8]: inactive

Clc1ccc(C(c2ccccc2Cl)C(Cl)Cl)cc1 (stereo not drawn)
Potency [1]: 68.6 µM (active)
Potency [10]: inactive
Potency [9]: inactive
Potency [4]: 13.3 µM (active) and 27.3 µM (active)
Potency [5]: inactive
Potency [6]: inactive
Potency [7]: inactive
Potency [8]: inactive

C=CCCCCCCC=C
Potency [1]: inactive
Potency [3]: inactive
Potency [10]: inactive
Potency [9]: inactive
Potency [4]: inactive
Potency [5]: inactive
Potency [6]: inactive
Potency [7]: inactive
Potency [8]: inactive

CC1=C(/C=C/C(C)=C/C=C/C(C)=C/C(=O)Nc2ccc(O)cc2)C(C)(C)CCC1
Potency [1]: 29.8 µM (active)
Potency [2]: inactive
Potency [10]: 23.7 µM (active) and 28 µM (active)
Potency [9]: inactive
Potency [4]: 3.35 µM (active) and 2.8 µM (active)
Potency [5]: inactive
Potency [6]: inactive
Potency [7]: inactive
Potency [8]: inactive

C/C=C/C=N/NC(=O)c1ccncc1
Potency [2]: inactive
Potency [3]: inactive
Potency [10]: inactive
Potency [9]: inactive
Potency [4]: inactive
Potency [5]: inactive
Potency [6]: inactive
Potency [7]: inactive
Potency [8]: inactive

CC(C)(c1cc(Br)c(O)c(Br)c1)c1cc(Br)c(O)c(Br)c1
Potency [1]: 48.4 µM (active) and 41 µM (active)
Potency [2]: inactive
Potency [3]: 60.9 µM (active) and 24.3 µM (active) and 23 µM (active)
Potency [9]: inactive and 60.9 µM (active)
Potency [4]: 4.84 µM (active) and 7.67 µM (active) and 1.83 µM (active)
Potency [5]: inactive
Potency [6]: inactive
Potency [8]: inactive

O=C(NO)c1ccccc1
Potency [1]: 65.3 µM (active)
Potency [10]: inactive
Potency [9]: inactive
Potency [5]: inactive
Potency [6]: inactive
Potency [7]: inactive
Potency [8]: inactive

S=P(N1CC1)(N1CC1)N1CC1
Potency [1]: 14.4 µM (active)
Potency [2]: inactive
Potency [10]: inactive
Potency [9]: inactive
Potency [4]: inactive
Potency [5]: inactive
Potency [6]: inactive
Potency [7]: inactive
Potency [8]: inactive

CCCCCCCC/C=C\CCCCCCCC(=O)OCCOC(=O)CCCCCCC/C=C\CCCCCCCC
Potency [1]: inactive
Potency [2]: inactive
Potency [10]: inactive
Potency [9]: inactive
Potency [4]: 79.8 µM (active)
Potency [5]: inactive
Potency [6]: inactive
Potency [7]: inactive
Potency [8]: inactive

C[n+]1c2cc(N)ccc2cc2ccc(N)cc21 (tested in a mixture with another compound)
Potency [1]: 7.5 µM (active)
Potency [9]: inactive
Potency [4]: 0.668 µM (active)
Potency [5]: inactive
Potency [6]: 14.1 µM (active)
Potency [8]: inactive

CC(O)C#CC(C)O (stereo not drawn)
Potency [1]: inactive
Potency [10]: inactive
Potency [9]: inactive
Potency [5]: inactive
Potency [6]: inactive
Potency [7]: inactive
Potency [8]: inactive

O=C(Nc1ccc(Cl)cc1)Nc1ccc(Cl)c(C(F)(F)F)c1
Potency [1]: 16.8 µM (active)
Potency [2]: inactive
Potency [10]: 13.3 µM (active)
Potency [9]: 1.5 µM (active)
Potency [4]: 0.596 µM (active)
Potency [5]: inactive
Potency [6]: inactive
Potency [7]: inactive
Potency [8]: inactive

CCNc1nc(NC(C)CC)nc(OC)n1 (stereo not drawn)
Potency [1]: inactive
Potency [2]: inactive
Potency [10]: inactive
Potency [9]: inactive
Potency [4]: inactive
Potency [5]: inactive
Potency [6]: inactive
Potency [7]: inactive
Potency [8]: inactive

[O]=[Zr]
Potency [1]: inactive
Potency [2]: inactive
Potency [10]: inactive
Potency [9]: inactive
Potency [4]: inactive
Potency [5]: inactive
Potency [6]: inactive
Potency [7]: inactive
Potency [8]: inactive

COc1cc(C(=O)NS(=O)(=O)c2ccccc2C)ccc1Cc1cn(C)c2ccc(NC(=O)OC3CCCC3)cc12
Potency [2]: inactive
Potency [3]: 5.96 µM (active)
Potency [10]: inactive
Potency [9]: inactive
Potency [4]: 9.44 µM (active)
Potency [5]: inactive
Potency [6]: inactive
Potency [7]: inactive
Potency [8]: inactive

O=C(O)Cc1ccc(OCCNC[C@H](O)c2ccccc2)cc1
Potency [2]: inactive
Potency [3]: inactive
Potency [10]: inactive
Potency [9]: inactive
Potency [4]: inactive
Potency [5]: inactive
Potency [6]: inactive
Potency [7]: inactive
Potency [8]: inactive

CCCCCCCCCCCCOC(=O)c1cc(O)c(O)c(O)c1
Potency [1]: 68.3 µM (active) and 61.1 µM (active)
Potency [3]: 48.3 µM (active) and 48.6 µM (active)
Potency [10]: 60.9 µM (active) and 13.7 µM (active)
Potency [9]: 60.9 µM (active) and 54.5 µM (active)
Potency [4]: 3.05 µM (active) and 4.33 µM (active)
Potency [5]: inactive
Potency [6]: inactive
Potency [7]: inactive
Potency [8]: inactive

Cc1c(C(=O)O)cccc1[N+](=O)[O-]
Potency [1]: inactive
Potency [2]: inactive
Potency [10]: inactive
Potency [9]: inactive
Potency [4]: inactive
Potency [5]: inactive
Potency [6]: inactive
Potency [7]: inactive
Potency [8]: inactive

CC(C)c1cccc(C(C)C)c1N1C(=O)c2ccc(O)cc2C1=O
Potency [1]: 1.54 µM (active)
Potency [2]: inactive
Potency [10]: inactive
Potency [9]: 9.69 µM (active)
Potency [4]: 1.22 µM (active)
Potency [5]: inactive
Potency [6]: inactive
Potency [8]: inactive

O=C(O)c1cccc(Cl)n1
Potency [1]: inactive
Potency [2]: inactive
Potency [10]: inactive
Potency [9]: inactive
Potency [4]: inactive
Potency [5]: inactive
Potency [6]: inactive
Potency [7]: inactive
Potency [8]: inactive

Cc1cccc(Br)c1
Potency [1]: inactive
Potency [2]: inactive
Potency [10]: inactive
Potency [9]: inactive
Potency [4]: inactive
Potency [5]: inactive
Potency [6]: inactive
Potency [7]: inactive
Potency [8]: inactive

Cc1cn[nH]c1
Potency [1]: inactive
Potency [2]: inactive
Potency [10]: inactive
Potency [9]: inactive
Potency [4]: inactive
Potency [5]: inactive
Potency [6]: inactive
Potency [8]: inactive

CCCC(CC)CCCCCCCN (stereo not drawn)
Potency [1]: inactive
Potency [2]: inactive
Potency [9]: inactive
Potency [5]: inactive
Potency [6]: inactive
Potency [7]: inactive
Potency [8]: inactive

CCC(C)c1cc([N+](=O)[O-])cc([N+](=O)[O-])c1OC(=O)OC(C)C (stereo not drawn)
Potency [1]: 30.6 µM (active)
Potency [2]: inactive
Potency [10]: 61.1 µM (active)
Potency [9]: 21.7 µM (active)
Potency [4]: 3.06 µM (active)
Potency [5]: inactive
Potency [6]: inactive
Potency [8]: inactive

O=C1OC(OC(=O)c2cccnc2Nc2cccc(C(F)(F)F)c2)c2ccccc21 (stereo not drawn)
Potency [1]: inactive
Potency [2]: inactive
Potency [10]: inactive
Potency [9]: inactive
Potency [4]: 24.8 µM (active)
Potency [5]: inactive
Potency [6]: inactive
Potency [7]: inactive
Potency [8]: inactive

O=C1c2c(O)ccc([N+](=O)[O-])c2C(=O)c2c([N+](=O)[O-])ccc(O)c21
Potency [2]: inactive
Potency [3]: 8.56 µM (active)
Potency [10]: 9.6 µM (active)
Potency [9]: 30.4 µM (active)
Potency [4]: 0.054 µM (active)
Potency [5]: inactive
Potency [6]: inactive
Potency [8]: inactive

Cc1occc1SSc1ccoc1C
Potency [2]: inactive
Potency [3]: inactive
Potency [9]: inactive
Potency [4]: inactive
Potency [5]: inactive
Potency [6]: inactive
Potency [7]: inactive
Potency [8]: inactive

O=Cc1ccc(F)cc1
Potency [2]: inactive
Potency [3]: inactive
Potency [10]: inactive
Potency [9]: inactive
Potency [5]: inactive
Potency [6]: inactive
Potency [7]: inactive
Potency [8]: inactive

CCCN(CCc1cccs1)[C@H]1CCc2c(O)cccc2C1
Potency [2]: inactive
Potency [3]: inactive
Potency [10]: inactive
Potency [9]: inactive
Potency [4]: 24.8 µM (active)
Potency [5]: inactive
Potency [6]: inactive
Potency [7]: inactive
Potency [8]: inactive

CCN=C1C=CC(=C(c2ccc(N(CC)CC)cc2)c2ccc(N(CC)CC)cc2)c2ccccc21
Potency [2]: inactive
Potency [3]: 30.5 µM (active)
Potency [10]: 34.2 µM (active)
Potency [4]: 0.0076 µM (active)
Potency [5]: inactive
Potency [6]: inactive
Potency [7]: inactive
Potency [8]: inactive

C=CC(=O)OCC(O)COc1ccccc1 (stereo not drawn)
Potency [2]: inactive
Potency [3]: 54.5 µM (active)
Potency [9]: inactive
Potency [5]: inactive
Potency [6]: inactive
Potency [7]: inactive
Potency [8]: inactive
